40 compounds from PubChem BioAssay (NCATS) can be followed below.

Structures are written as SMILES. Inconclusive results are not listed. Where a call stands in place of a potency, no number is given. The source made the active and inactive calls. Calls follow the shape of the dose curve; as a rule, active = well fitted inhibition curve with a large enough effect; inconclusive = small, poorly fitted or top-dose-only effect; inactive = no such curve, though single readings can be large or run the other way.

This assay addresses Retinaldehyde dehydrogenase 3 (Homo sapiens) (UniProt P47895). The assay is described as follows: qHTS for Inhibitors of the Aldehyde Dehydrogenase Family (ALDH1A3) Primary screen (AID 2061315). The following applies: ALDH inhibition qHTS; series mostly up to 56 µM. In general terms: Quantitative high-throughput screening tests each substance at several concentrations.
Regarding `CCOc1cccc(-c2cc(-c3n[nH]c(=S)n3CC)c3ccccc3n2)c1`, the Potency entry is “inactive”.

`c1nc(NCCc2cnc[nH]2)c2ccc(-c3ccc4c(c3)OCO4)cc2n1`: the Potency entry is “inactive”.

As for `O=c1c(Nc2ccc(F)c(C(F)(F)F)c2)c(Nc2nnc(-c3ccncc3)s2)c1=O`, the Potency result was “inactive”.

For the compound `O=C(Cn1nc(-c2ccncc2)ccc1=O)NCCc1ccccc1`, the Potency result was “inactive”.

In the case of `c1cncc(-c2ccc3ncnc(NCc4ccc5c(c4)OCO5)c3c2)c1`, the Potency entry was “inactive”.

As to `O=c1c2ccc(-c3cn[nH]c3)cc2nc2sc(Nc3ccc4c(c3)CCC4)nn12`, the Potency entry was “inactive”.

`Cc1cc(C)nc(NC(=S)N2CCN(c3cncs3)CC2)c1`: the Potency entry was “inactive”.

Take `COc1cc(C(N)=O)nc(-c2ccccn2)c1O`: the Potency entry was “inactive”.

On to `O=C(Nc1ccc(-c2nc3ccccc3[nH]2)cc1)c1ccc(-c2ccccc2)cc1`, for which the Potency result was “inactive”.

For `Cc1ccc(N2CCN(S(=O)(=O)c3ccc4c(c3)CC(=O)N4)CC2)cc1`, the Potency result is “inactive”.

Turning to `O=C(N1Cc2ccc(Nc3nn4c(=O)c5ccccc5nc4s3)cc2C1)C(F)(F)F`, the Potency entry is “inactive”.

Turning to `COc1ccccc1NS(=O)(=O)c1cc(NC(=O)c2ccccc2)ccc1N1CCCC1`, the Potency result was “inactive”.

For `Fc1cccc(CNc2nc(-c3ccccc3C(F)(F)F)nc3ccccc23)c1`, the Potency entry was “inactive”.

As for `O=C(Nc1ncnc2c1C(c1ccccc1)c1c(ccc3ccccc13)O2)c1ccccc1` (stereo not given), the Potency entry was “inactive”.

Turning to `CS(=O)(=O)c1ccc(C(=O)OCC(=O)N2CCN(Cc3ccccc3)CC2)cc1[N+](=O)[O-]`, the Potency entry is “inactive”.

Turning to `Cc1cc(C)nc(NC(=S)N2CCN(c3ccc(Cl)nn3)CC2)c1`, the Potency entry was “inactive”.

With `O=C1CCCC2=C1C(c1ccn[nH]1)N=C(Nc1nc3ccccc3o1)N2` (stereo not given), the Potency entry is “inactive”.

For the compound `Oc1ccc(CNc2ccc(F)cc2Cl)c2cccnc12`, the Potency result is “inactive”.

`Cc1ccc(-c2ccc(=O)n(CC(=O)NCCCc3ccccc3)n2)cc1`: the Potency entry is “inactive”.

With `COc1cc(F)c(S(=O)(=O)N2CCN(S(=O)(=O)c3cccs3)CC2)c(F)c1`, the Potency result was “inactive”.

For the compound `N#Cc1nc(-c2cccc3ccccc23)oc1Nc1ccccc1`, the Potency entry is “inactive”.

On to `Cc1ccc(NS(=O)(=O)c2cc3c(cc2-c2ccccc2)NC(=O)CO3)cc1C`, for which the Potency result is “inactive”.

As for `O=C1c2ccccc2C(=O)N1c1ccc2ccccc2n1`, the Potency entry was “inactive”.

In the case of `COc1ccc(C2c3c(nc(CCc4ccccc4)[nH]c3=O)Oc3ccc4ccccc4c32)cc1OC` (stereo not given), the Potency entry was “inactive”.

As for `Cc1ccc(NS(=O)(=O)c2ccc3c(c2)CCO3)cc1C`, the Potency result was “inactive”.

Consider `COc1ccc(C2c3c(N)nc(Cc4ccccc4)nc3Oc3ccc4ccccc4c32)cc1OC` (stereo not given), for which the Potency result is “inactive”.

On to `CC(=O)c1ccc(N2CCN(S(=O)(=O)c3ccc4[nH]c(=O)[nH]c4c3)CC2)cc1`, for which the Potency result was “inactive”.

As to `COc1cccc(CNc2ccc(S(=O)(=O)Nc3cccc4ccccc34)cc2)c1O`, the Potency entry is “inactive”.

In the case of `CCN(Cc1cccs1)c1ncnc2ccc(-c3ccc4c(c3)OCO4)cc12`, the Potency entry was “inactive”.

As to `Cc1ccc(CNc2ncnc3ccc(-c4ccc5c(c4)OCO5)cc23)s1`, the Potency entry was “inactive”.

With `c1ccc(-n2ccc(-c3nnc4n3CCCCC4)c2)cc1`, the Potency entry is “inactive”.

`CC(=O)N1CCN(c2cccc(Nc3nn4c(=O)c5ccccc5nc4s3)c2)CC1`: the Potency result was “inactive”.

In the case of `Cn1ccc2cc(-c3csc(N4CCC(C(N)=O)CC4)n3)ccc21`, the Potency entry was “inactive”.

`Cc1cc(C)nc(NC(=S)N2CCN(c3cccc4ccccc34)CC2)c1`: the Potency entry is “inactive”.

For the compound `Cc1ccnc(NC(=S)N2CCN(c3cccc(C(F)(F)F)c3)CC2)n1`, the Potency result was “inactive”.

On to `O=C1CCCC2=C1C1(CCSCC1)N=C(Nc1nc3ccccc3o1)N2`, for which the Potency result was “inactive”.

Regarding `Cc1ccc(NS(=O)(=O)c2cc3c(cc2C)NC(=O)CO3)cc1C`, the Potency result is “inactive”.

On to `COc1ccc(C2c3ccc4ccccc4c3Oc3ncn(CCN4CCOCC4)c(=N)c32)cc1OC` (stereo not given), for which the Potency result was “inactive”.

For `Cn1c2cc([N+](=O)[O-])sc2c2cnn(Cc3ccccc3F)c(=O)c21`, the Potency result was “inactive”.

Turning to `O=C1CCCC2=C1C(c1ccccc1I)N=C(Nc1nc3ccccc3o1)N2` (stereo not given), the Potency result was “inactive”.
